# Screens (PubChem)
# In the library only some 19% were active in any assay of this set; here they are far more common.
# TDP1 cell CPT – growth inhibition of DT40 Tdp1-/-;hTDP1 cells with camptothecin (screen for TDP1 inhibitors); chicken DT40 Tdp1-/-;hTDP1 cells + 20 nM CPT, ATP luminescence, 48 h; Potency, µM (titrated, usually from 46.2 µM), inactives show at the top dose activity change, negative = growth inhibition, most hits filed as inhibitors; 420,000 tested, 12% active; AID 686979; also: potency is read from the fitted curve at half-maximal effect; % is scaled to controls: 0 for no effect and ±100 for the full control effect; nearly all actives have a fitted effect of over 55% in size
#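 Chicken DT40 Tdp1-/- cells complemented with human TDP1, 400 cells/well, exposed to compounds plus 20 nM camptothecin for at least 48 h at 37 C; viability read as ATP content by CellTiter-Glo luminescence.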
# DT40 TDP1 no CPT – qHTS for Inhibitors of human tyrosyl-DNA phosphodiesterase 1 (TDP1): qHTS in cells in absence of CPT; 420,000 tested, 15% active; Potency, µM (doses to about 46.2 µM), inactives show at the top dose activity change, negative = growth inhibition, usual class: inhibitors; DT40 Tdp1-/- hTDP1 cells, no CPT, ATP luminescence, 48 h; also: potency is read from the fitted curve at half-maximal effect; % is scaled to controls: 0 for no effect and ±100 for the full control effect; nearly all actives have a fitted effect of over 55% in size
#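 No-CPT arm: Tdp1-/-;hTDP1 DT40 cells (400/well) plus compounds, incubated ≥48 hr at 37 °C. Readout CellTiter-Glo luminescence.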
# S-ASM inh – inhibitors of human secretory acid sphingomyelinase; P17405; placental ASM, HMU-PC fluorogenic substrate, 60 min; Potency, µM (titrated, usually from 57.5 µM), inactives show at the top dose activity change, negative = inhibition, hits mostly inhibitors; 340,000 tested, 0.006% active; AID 504937; also: potency is read from the fitted curve at half-maximal effect
# Target sequence (P17405 47-631 limits assumed): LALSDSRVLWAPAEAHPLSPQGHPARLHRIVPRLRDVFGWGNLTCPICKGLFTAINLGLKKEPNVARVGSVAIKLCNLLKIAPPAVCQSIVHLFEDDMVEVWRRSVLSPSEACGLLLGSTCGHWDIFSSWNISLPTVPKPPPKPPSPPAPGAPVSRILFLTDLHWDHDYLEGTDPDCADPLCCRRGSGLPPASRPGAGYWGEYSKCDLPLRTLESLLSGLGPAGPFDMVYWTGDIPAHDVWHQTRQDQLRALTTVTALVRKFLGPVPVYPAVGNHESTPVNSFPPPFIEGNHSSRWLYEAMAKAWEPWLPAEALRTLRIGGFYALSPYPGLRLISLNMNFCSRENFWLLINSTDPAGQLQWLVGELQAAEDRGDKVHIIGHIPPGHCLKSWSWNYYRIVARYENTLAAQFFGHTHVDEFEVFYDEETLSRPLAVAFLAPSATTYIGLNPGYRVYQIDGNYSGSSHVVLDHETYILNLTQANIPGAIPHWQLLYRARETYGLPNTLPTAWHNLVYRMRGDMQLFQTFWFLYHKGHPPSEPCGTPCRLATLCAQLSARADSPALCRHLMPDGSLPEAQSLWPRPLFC
#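 HMU-PC0 cleavage (9 uM final) by human placental ASM, 60 min at 37 °C following 10 min compound exposure at RT; stopped at pH 10, fluorescence Ex 386/Em 447 nm.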
# IL1B secr inh – inflammasome signaling inhibition, IL-1 beta readout. THP-1 LPS/ATP IL-1B secretion, AlphaLISA, 16 h; stronger effect = lower value. activity change, % at 57.5 µM. 360,000 tested, 4.7% active. AID 743279; in the data active = activity change below about -50%; inconclusive = mostly about -30% to -49%; also: % is scaled to controls: 0 for no effect and ±100 for the full control effect
#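 THP-1 cells pretreated 1 hr with compounds (up to 57.5 uM final), then stimulated with LPS (250 ng/mL final) plus ATP (1.25 mM final); secreted IL-1B measured by AlphaLISA after 16 hr, decreased signal indicating inhibition.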
# HepG2 tox – HepG2 cytotoxicity, counter-screen for TGF-b inhibitors; HepG2 CAGA-GFP viability, ATP luminescence, 18 h; Potency, µM (titrated, usually from 46.1 µM), for the others: at the highest dose activity change, negative = cytotoxicity, usual class: cytotoxic; 410,000 tested, 0.76% active; also: potency is read from the fitted curve at half-maximal effect
#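 HepG2 CAGA-GFP cells (1000/well, DMEM with 1% FBS) received compound, then TGF-beta at 500 pg/mL final, and were incubated 18 hours at 37 degrees C. Viability was read by CellTiter-Glo luminescence. Media-only wells were set as complete cell-killing and DMSO as no toxicity.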
# TGFb SMAD3 inh – inhibitors of TGF-b signaling | AID 588855 | HepG2 CAGA-GFP TGF-b/SMAD3 reporter, GFP fluorescence, 18 h; TGF-beta stimulated, 500 pg/mL final | Potency, µM (titrated, usually from 46.1 µM), without a hit: at the top dose activity, negative = inhibition, usual class: inhibitors | 410,000 tested, 1.2% active; also: potency is read from the fitted curve at half-maximal effect; % is scaled to controls: 0 for no effect and ±100 for the full control effect; nearly all actives have a fitted effect of over 65% in size
#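 Per well, imaged GFP fluorescence of HEPG2 CAGA-GFP cells gives the signal; cells get compound, then TGF-beta (500 pg/mL final), 18 h at 37 degrees C; %Activity versus -TGF-beta and +DMSO controls.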
# Numbers without * were called inactive; ? = inconclusive; / = not tested or not shown; ! = repeats disagree; [ ] = remark or other dose. Unless noted, calls follow the shape of the dose curve; as a rule, active = well fitted curve in the direction sought with a large enough effect; inconclusive = small, poorly fitted or top-dose-only effect, or another doubt; inactive = no such curve, though single readings can be large; an effect the other way counts as inactive or inconclusive.
SMILES,TDP1 cell CPT,DT40 TDP1 no CPT,S-ASM inh,IL1B secr inh,HepG2 tox,TGFb SMAD3 inh
CCN(CC)c1ccc(CNc2ccc3c(c2)ncn3C(C)(C)C)cc1,16.4µM*,?,3.2%,-23.9,-30.4%,0.0%
CCC(=O)N1CCCc2cc(S(=O)(=O)Nc3ccc(C)c(C)c3)ccc21,23.1µM*,18.4µM*,/,/,-34.3%,?
COCCn1c(SCC(=O)c2ccc(Cl)cc2)nnc1C(C)C,?,20.6µM*,-0.1%,13.2,-7.9%,-15.7%
COc1ccc(C2Nc3ccccc3C(=O)N2c2ccc(F)cc2)cc1COc1ccc(NC(C)=O)cc1 (configuration not stated),?,25.1µM*,/,/,1.6%,17.6%
O=C(NCc1ccccn1)c1ccc(Cn2c(=S)[nH]c3ccc(Br)cc3c2=O)cc1,?,6.51µM*,2.5%,12.3,-14.7%,-14.7%
Cc1ccc(CCNC(=O)C(C)n2nc(C)c3c(C)n(-c4ccc(C)cc4)nc3c2=O)cc1 (configuration not stated),20.6µM*,20.6µM*,/,/,-40.5%,?
CCN(C(=O)Cn1c([N+](=O)[O-])cnc1C)c1ccccc1,1.9%,3.6%,3.6%,-0.6,1.9%,-4.7%
CCCNC(=S)N1CCN(c2nc(-c3cccc(OC)c3)cs2)CC1,?,?,1.3%,-58.6*,-30.7%,-30.9%
CN(C)c1ccc(/C=C/C(=O)c2cccc(Br)c2)cc1,14.6µM*,20.6µM*,7.2%,?,-22.5%,42.7%
CCCN1CCC(=NNc2ccc(S(=O)(=O)N3CCOCC3)cc2[N+](=O)[O-])CC1,2.59µM*,2.59µM*,-11.2%,4.0,14.1µM*,-0.5%
CN(C)CCCOc1ccc(-c2ccc3nncn3c2)cn1,2.7%,-5.2%,/,37.2,7.4%,24.9%
O=C(Nc1ccccc1)Nc1cccc2nsnc12,?,?,-2.2%,-73.8*,-24.0%,?
COc1cc(/C=N/O)cc(Cl)c1OC,1.1%,-23.8%,3.9%,11.4,0.4%,-5.1%
COc1ccc(OCCN2CCC(C(=O)NC(c3ccc(OC)cc3)c3ccccn3)CC2)cc1 (configuration not stated),-13.8%,-23.0%,/,-7.8,-24.1%,0.0%
CCN1C(=O)[C@H]2[C@@H](c3ccc(OC)cc3)N[C@]3(CCCN(Cc4ccc(Cl)cc4)C3=O)[C@H]2C1=O,?,?,/,13.1,9.2%,-3.8%
O=C(Nc1ccc(F)c(Cl)c1)C1CCN(c2ncccn2)CC1,-19.7%,2.2%,/,/,-28.4%,-27.8%
O=C1Nc2ccccc2C1Cc1ccc(Br)cc1 (configuration not stated),?,?,/,/,-23.9%,-27.2%
CCOC(=O)c1ccc(NC(=O)COc2cccc3c(=O)n(C)ccc23)cc1,20.6µM*,18.4µM*,/,/,-23.4%,-8.7%
CC(C)C[C@H]1CN([C@@H](CC(C)C)CN2CCC[C@H]2CN2C(=O)C(=O)NC[C@@H]2Cc2ccccc2)C(=O)C(=O)N1CCc1ccccc1,2.7%,3.9%,/,8.4,/,/
COc1ccccc1CNc1nccn(-c2ccccc2)c1=O,?,?,/,/,-1.4%,0.0%
CN(C)CCCNc1nc2cc(-c3ccccc3CO)sc2c(=O)n1C,-16.4%,-1.7%,/,0.4,-4.4%,0.3%
CC(C)(C)c1ccc(-c2nnc(-c3ccccc3NC(=O)c3ccc(F)cc3F)o2)cc1,?,?,/,/,-23.1%,-20.7%
CSCCC(NC(=O)c1ccc([N+](=O)[O-])cc1Cl)C(=O)OCC(=O)NCCCc1ccccc1 (configuration not stated),-19.6%,?,-0.8%,-19.9,-45.3%,15.8µM*
CCCCn1c(=NC(=O)c2cc3ccccc3o2)c(C(=O)OCC)cc2c(=O)n3ccccc3nc21,-19.1%,-1.4%,/,/,-29.3%,15.6%
CCN(CC)C(=O)CSC1=C(C#N)C(c2ccco2)C(C(=O)OCCOC)=C(C)N1 (configuration not stated),20.6µM*!,?,8.6%,-0.5,3.6%,?
SMILES,TDP1 cell CPT,DT40 TDP1 no CPT,S-ASM inh,IL1B secr inh,HepG2 tox,TGFb SMAD3 inh
O=C(c1cccs1)N1CCCC(c2nc3c(nnn3Cc3ccccc3Cl)c(=O)[nH]2)C1 (configuration not stated),?,29.1µM*,-1.0%,-6.2,-10.7%,-1.0%
COc1cc(NC(=O)c2ccc(S(=O)(=O)N(C)c3ccccc3OC)cc2)cc(OC)c1,18.4µM*,20.6µM*,-2.4%,-3.3,9.8%,-23.2%
Cc1ccc2c(c1)C(c1ccccc1)N(C(=O)c1ccc(OC(C)C)cc1)CC(=O)N2 (configuration not stated),?,?,/,/,-19.3%,-1.1%
COC(=O)c1ccc(-c2nc(CN3CCN(Cc4cccc(C)c4)CC3)c(C)o2)cc1,?,23.1µM*,6.7%,6.6,-8.3%,0.1%
NC1=NC(c2ccccc2)CC(=O)N1 (configuration not stated),-16.3%,-17.1%,5.0%,-2.5,14.9%,13.0%
COc1ccc(NC(=O)Cn2ccn(-c3ccc(C)c(C)c3)c(=O)c2=O)cc1Cl,-9.9%,-7.2%,/,/,0.2%,-18.2%
CCOc1ccc(CC(=O)Nc2ccc(S(=O)(=O)N3CCCC3)cc2)cc1,?,14.6µM*,-3.3%,11.2,11.0%,-7.5%
COc1cc(/C=C/c2ccc3cccc([N+](=O)[O-])c3n2)ccc1OCC(=O)O,-5.5%,6.6%,0.0%,0.0,-19.0%,?
COc1ccccc1N(C)S(=O)(=O)c1ccc(C(=O)NCC2CCCCC2)cc1,?,18.4µM*,-1.5%,0.0,-14.4%,-28.9%
COc1c(F)c(F)c(C(=O)Nc2ccc(N3CCN(C(C)=O)CC3)c(Cl)c2)c(F)c1F,?,?,-1.1%,-4.3,-21.7%,-0.9%
Nc1ccc(N=Nc2ccccc2)c2cccnc12,-1.7%,-2.0%,-12.8%,-20.7,-12.2%,-15.3%
CC(/C=C\c1ccccc1)=C/C(=O)O,7.8%,-18.6%,-2.7%,-19.2,0.2%,-6.7%
COn1c(-c2ccccc2)nc2c1CCc1c-2no[n+]1[O-],?,?,6.0%,-63.4*,0.6%,10.0%
CC(C)CNC(=O)C1(C)CCCN1C(=O)c1cc2ccccc2s1 (configuration not stated),-28.8%,-23.4%,/,-0.1,-6.2%,-12.3%
Cc1cccc(C)c1NCc1nnc(SCC(=O)Nc2nc(-c3ccccc3)cs2)n1-c1ccccc1,2.06µM*,2.31µM*,-2.0%,24.5,-6.9%,-17.5%
Cc1nc2ccccn2c1-c1ccnn1S(=O)(=O)c1ccc(F)cc1,20.6µM*,11.6µM*,0.8%,19.7,-36.8%,?
